Screening data deposited in PubChem by Buhrlage Lab, Dana-Farber Cancer Institute and Novartis Institutes for BioMedical Research (Cambridge, Mass).
Rows were chosen to be rich in hits. Some 13% of all compounds tested hit in one or more screens of this group.
USP10 block: inhibitors of human USP10 deubiquitinase; purified USP10, Ub-rhodamine fluorescence, 60 min; inhibition, % at 20 µM; actives 1.1% (n = 47,000)
USP17 block: inhibitors of human USP17 deubiquitinase | Ubiquitin carboxyl-terminal hydrolase 17-like protein 5 (Homo sapiens), A8MUK1 | inhibition, % at 50 µM | actives 6.5% (n = 47,000) | purified USP17, Ub-rhodamine cleavage fluorescence, 3 h | AID 1645855, 2021
USP30 block: inhibitors of human USP30 deubiquitinase. Ubiquitin carboxyl-terminal hydrolase 30 (Homo sapiens), Q70CQ3. purified USP30, Ub-rhodamine cleavage fluorescence. inhibition, % at 25 µM. actives 5.3% (n = 47,000). AID 1645860, 2021
USP8 inh: inhibitors of human USP8 deubiquitinase | inhibition, % at 20 µM | Ubiquitin carboxyl-terminal hydrolase 8 (Homo sapiens), P40818 | actives 4.2% (n = 47,000) | purified USP8, Ub-rhodamine cleavage fluorescence, 30 min
USP28 block: inhibitors of human USP28 deubiquitinase | AID 1645857, 2021 | inhibition, % at 25 µM | purified USP28, Ub-rhodamine cleavage fluorescence, 30 min | actives 3% (n = 47,000)
* marks the source's active call; other numbers are inactive results; . = no result given. No stated cut-off is given here; in the data, active means inhibition above about 30%; inactive means the rest.

SMILES	USP10 block	USP17 block	USP30 block	USP8 inh	USP28 block
Cc1cc(C)n(CC(=O)NC(C)c2ccccc2)c1-c1nc(C2CC2)no1 (stereo not drawn)	-4	-1	0	6	6
O=C(Cc1cccs1)Nc1cc(F)c2nc(N3CCOCC3)ccc2c1	0	62*	-20	-5	6
COc1ccc(NC(=O)Cn2c(CSc3ccc(C)cc3)nc3ccccc32)cc1	-4	54*	-112	-4	25
O=C(NCc1ccc(Br)cc1)c1ccc(-c2cccnc2)nc1	2	30	55*	5	30
CC1OC(CC(=O)O)CC23OC12C(=O)c1c(O)cccc1C3=O (stereo not drawn)	-14	63*	-93	-11	14
O=C1NCc2c1c1c3ccccc3[nH]c1c1[nH]c3ccccc3c21	10	51*	37*	5	19
Cc1ccc(C2CC(c3ccccc3)N(C(=O)C(C)C)c3ncnn32)cc1 (stereo not drawn)	2	13	40*	5	13
COc1ccc(CCn2c(-c3ccc(F)cc3)nc3c(c(=O)c4ccccc4n3C)c2=O)cc1OC	0	20	30	17	0
O=C(N[C@@H]1C[C@@H]2CO[C@H](c3ccccc3)C[C@@H]2C1)N1CCOCC1	0	-1	-12	2	-6
CCN1CCn2c(-c3ccccc3)cnc2C12CCNCC2	2	-1	25	-54	10
O=C(NC1CCCc2ccccc21)c1cc(Cl)ccn1 (stereo not drawn)	-8	.	-14	21	7
CNc1cc(C)nc(C2CCN(Cc3ccc(C(=O)O)cc3)C2)c1 (stereo not drawn)	2	-1	-7	2	-11
FC(F)(F)c1cnc(N2CCC(c3ncn[nH]3)CC2)c(Cl)c1	-1	0	19	3	43*
O=C(C1CCCN(S(=O)(=O)N2CCOCC2)C1)N1CCN(Cc2ccc3c(c2)OCO3)CC1 (stereo not drawn)	0	0	7	12	2
CC(C)(C)c1nc(SCc2nc(N)nc(Nc3ccccc3)n2)n[nH]1	-1	-22	-20	-2	-14
O=C(NCCc1c[nH]c2ccccc12)C(=O)Nc1cccc2ncccc12	-3	42*	-29	14	-5
CC1=C(C#N)C(C(F)(F)F)(C(F)(F)F)N=C(Cc2ccccc2)N1	2	-12	-6	1	-4
COc1ccc(NC(=O)CC(c2ccco2)n2cccc2)cc1OC (stereo not drawn)	3	-16	-24	0	-13
O=C(NCc1cccc(Br)c1)c1ccc(-c2cccnc2)nc1	0	0	0	1	3
Cc1ccc(OCC(=O)Nc2onc3c2CCCC3)cc1	2	-11	5	-5	5
c1ccc(CNc2nnc(-c3nc(C4CC4)no3)c3ccccc23)cc1	7	-6	.	5	.
COCCN1Cc2c(C(=O)N3CCCCC3C)ncn2-c2ccccc2S1(=O)=O (stereo not drawn)	0	-7	-2	-96	2
CCn1cc(C(=O)NCc2ccccc2OC)c(=O)c2cc(S(=O)(=O)N3CCC(C)CC3)ccc21	2	11	25	-13	6
CN(C)C(=O)CSc1nnc(-c2ccccc2O)n1Cc1ccccc1	1	10	11	18	1
COc1ccc(NC(=O)Cn2c(=O)n(CCC(=O)N3CC=C(c4ccccc4)CC3)c(=O)c3ccccc32)cc1Cl	3	-6	-5	0	-5
SMILES	USP10 block	USP17 block	USP30 block	USP8 inh	USP28 block
COCCN1CCS(=O)(=O)c2c(Cl)c(F)nc(Oc3ccccc3F)c21	0	49*	-4	53*	5
COC(=O)C1CCN(CC(=O)Nc2cc(C)ccc2OC)CC1	0	2	.	-2	.
COc1ccc(Cl)cc1Nc1ncnc2sccc12	-6	52*	.	-26	.
COc1ccc2[nH]c(=O)c(CN(C)C(=O)c3ccc([N+](=O)[O-])cc3)cc2c1	5	46*	-3	26	3
CCC1OC(=O)C(CO)C(OC2CC(C)(OC)C(O)C(C)O2)C(C)C(OC2OC(C)CC(N(C)C)C2O)C(C)(O)CC(C)C(=O)C(C)C(O)C1C (stereo not drawn)	-1	-8	-5	-1	-11
CCc1cccc(C)c1NC(=O)Cn1c(C(C)NC(=O)c2ccc(C)cc2)nc2ccccc21 (stereo not drawn)	44*	61*	54*	75*	40*
Cc1ccccc1S(=O)(=O)N1C[C@H]2C[C@H](C(=O)NC(C)C)[C@@H](C1)O2	-1	12	21	24	8
Cc1cc(C(=O)Nc2nc3c(s2)CN(C(=O)c2cc(-c4ccccc4)n[nH]2)CC3)no1	-5	-62	-177	-103	-66
Cc1nc(N2CCCCC2)ncc1C(=O)Nc1ccccc1F	0	1	-12	8	6
COc1cccc(NC(=O)Cn2c(=O)n(CCCC(=O)NCc3ccco3)c(=O)c3ccccc32)c1	5	44*	7	4	15
O=c1ccc2cc(S(=O)(=O)NCc3ccccc3Cl)ccc2[nH]1	-2	26	.	6	.
O=C(NCCc1ccc2c(c1)OCCO2)C1(c2ccccc2)CC1	0	3	15	5	9
CNC(=O)Cc1ccc(NC(=O)/C=C/c2cn(-c3ccccc3)nc2-c2ccc(F)cc2)cc1	10	4	-2	34*	-4
CC(C)=CCC/C(C)=C/CC/C(C)=C/Cc1c(C)cc(O)cc1O	19	39*	27	8	32*
Cc1nc2c(c3c1[nH]c1ccccc13)C(=O)CC(C)(C)C2	-5	-57	-128	-32	-65
CN(Cc1cc2ccccc2[nH]c1=O)C(=O)c1ccc(Cl)cc1	0	-2	3	2	6
CSc1cccc(NC(=O)c2cnn(-c3ccccn3)c2C(C)C)c1	-1	4	7	11	12
O=C(c1cc(C2CC2)[nH]n1)N1CCN(Cc2ccccc2)CC1	3	18	34*	-12	17
COc1cccc(NC(=O)CSc2nc3nc(C)ccc3o2)c1	3	22	14	3	8
NS(=O)(=O)c1cc(C(=O)OCC(=O)Nc2ccc(N3CCOCC3)cc2)ccc1Cl	6	34*	14	21	-1
Cc1ccc(S(=O)(=O)N[C@H](C(=O)N2CCC(C(=O)N[C@@H](Cc3ccccc3)C(=O)O)CC2)C(C)C)cc1	2	17	32*	23	9
N#Cc1c(-c2ccc(Cl)cc2)cc(-c2cccs2)nc1N	-1	38*	-8	17	27
COCCCn1c(C(=O)NCCC(C)C)cc2c(=O)n3ccccc3nc21	2	32*	34*	2	21
Cc1nc2c3ccccc3nc(NCc3ccc4c(c3)OCO4)n2n1	1	54*	14	9	0
COc1cc(N)c(Cl)cc1C(=O)OCC(=O)Nc1ccc(N2CCOCC2)cc1	0	38*	5	39*	3
CCOc1ccccc1NC(=O)C1CC(=O)Nc2nc3ccccc3n21 (stereo not drawn)	21	24	26	39*	4
Cc1ccc(NC(=O)c2ccc3nn(CC(=O)Nc4ccc(F)cc4F)c(=O)n3c2)cc1	3	68*	10	57*	-25
